For experiment [1], the target named is MAP/microtubule affinity-regulating kinase 3 (Homo sapiens) (UniProt P27448). The following applies: at 1 µM.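 Note: reported values are averaged percent inhibition of MARK3.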
Experiment [2] deals with T1, MAP/microtubule affinity-regulating kinase 4 (Homo sapiens) (UniProt Q96L34).
T1 sequence (whole entry): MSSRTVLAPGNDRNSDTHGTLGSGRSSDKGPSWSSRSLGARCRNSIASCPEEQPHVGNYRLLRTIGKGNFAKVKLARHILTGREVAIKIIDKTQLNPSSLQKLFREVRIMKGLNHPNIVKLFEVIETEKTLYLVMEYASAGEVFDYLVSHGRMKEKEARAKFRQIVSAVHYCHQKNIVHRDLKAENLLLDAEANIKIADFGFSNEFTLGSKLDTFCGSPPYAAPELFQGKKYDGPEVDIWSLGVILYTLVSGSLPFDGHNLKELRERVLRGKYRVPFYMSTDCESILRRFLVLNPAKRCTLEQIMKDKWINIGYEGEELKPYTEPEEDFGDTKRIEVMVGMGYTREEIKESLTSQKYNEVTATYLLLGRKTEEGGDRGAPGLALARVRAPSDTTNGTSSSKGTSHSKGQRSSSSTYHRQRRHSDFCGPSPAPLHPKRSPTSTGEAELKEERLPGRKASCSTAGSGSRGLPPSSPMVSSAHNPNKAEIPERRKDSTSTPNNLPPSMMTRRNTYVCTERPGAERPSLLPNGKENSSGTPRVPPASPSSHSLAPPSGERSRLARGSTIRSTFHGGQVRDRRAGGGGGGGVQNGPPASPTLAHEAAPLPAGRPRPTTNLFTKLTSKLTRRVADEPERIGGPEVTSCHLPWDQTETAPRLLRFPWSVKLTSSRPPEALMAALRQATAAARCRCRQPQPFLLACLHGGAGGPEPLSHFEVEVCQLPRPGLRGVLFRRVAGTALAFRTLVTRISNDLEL
The following applies: at 0.1 µM.

Experiment [3] deals with T1, MAP/microtubule affinity-regulating kinase 4 (Homo sapiens). The settings on record: at 1 µM.
Experiment [4] deals with Maternal embryonic leucine zipper kinase (Homo sapiens) (UniProt Q14680). The settings on record: at 0.1 µM.
Maternal embryonic leucine zipper kinase (Homo sapiens), sequence (Q14680 whole entry, looked up): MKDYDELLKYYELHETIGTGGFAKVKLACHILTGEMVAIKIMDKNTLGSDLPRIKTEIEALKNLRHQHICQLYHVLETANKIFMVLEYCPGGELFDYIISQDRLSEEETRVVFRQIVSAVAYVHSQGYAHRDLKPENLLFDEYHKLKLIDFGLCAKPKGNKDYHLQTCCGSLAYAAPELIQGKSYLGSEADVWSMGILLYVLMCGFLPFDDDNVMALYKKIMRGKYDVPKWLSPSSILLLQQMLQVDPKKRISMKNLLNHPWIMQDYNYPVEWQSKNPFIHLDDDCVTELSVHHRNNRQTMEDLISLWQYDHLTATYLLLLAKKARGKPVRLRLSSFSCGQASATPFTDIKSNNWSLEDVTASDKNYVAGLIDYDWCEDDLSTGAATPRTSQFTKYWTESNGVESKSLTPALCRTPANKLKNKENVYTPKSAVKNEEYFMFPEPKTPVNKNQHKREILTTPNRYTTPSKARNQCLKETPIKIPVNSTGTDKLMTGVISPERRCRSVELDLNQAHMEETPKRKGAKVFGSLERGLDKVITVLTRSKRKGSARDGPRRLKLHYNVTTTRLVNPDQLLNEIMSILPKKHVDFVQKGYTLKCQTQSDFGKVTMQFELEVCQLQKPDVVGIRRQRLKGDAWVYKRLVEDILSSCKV
Experiment [5] shares this target. The settings on record: at 1 µM.
The target in experiment [6] is MAP kinase-interacting serine/threonine-protein kinase 1 (Homo sapiens) (UniProt Q9BUB5). The following applies: at 0.1 µM.
MAP kinase-interacting serine/threonine-protein kinase 1 (Homo sapiens), sequence (Q9BUB5 whole entry, looked up): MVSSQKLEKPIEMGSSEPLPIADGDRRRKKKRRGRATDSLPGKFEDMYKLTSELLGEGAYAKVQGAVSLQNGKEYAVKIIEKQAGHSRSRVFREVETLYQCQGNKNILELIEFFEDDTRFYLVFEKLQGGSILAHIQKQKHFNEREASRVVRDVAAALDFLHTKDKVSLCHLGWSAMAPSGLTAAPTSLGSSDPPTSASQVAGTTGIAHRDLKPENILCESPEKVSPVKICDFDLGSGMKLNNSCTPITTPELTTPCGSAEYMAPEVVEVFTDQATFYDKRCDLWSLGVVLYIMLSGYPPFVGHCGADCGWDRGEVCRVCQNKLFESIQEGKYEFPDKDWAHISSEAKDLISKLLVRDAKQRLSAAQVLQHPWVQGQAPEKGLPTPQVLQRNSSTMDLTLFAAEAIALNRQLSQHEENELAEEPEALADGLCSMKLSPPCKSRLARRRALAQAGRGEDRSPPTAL
The target is the same in experiment [7]. The following applies: at 1 µM.
The target in experiment [8] is MAP kinase-interacting serine/threonine-protein kinase 2 (Homo sapiens) (UniProt Q9HBH9). The following applies: at 0.1 µM.
Experiment [9] shares this target. The following applies: at 1 µM.
Experiment [10] addresses Serine/threonine-protein kinase MARK2 (Homo sapiens) (UniProt Q7KZI7). The settings on record: at 0.1 µM.
Experiment [11] shares this target. The settings on record: at 1 µM.
In experiment [12] the target is PAS domain-containing serine/threonine-protein kinase (Homo sapiens) (UniProt Q96RG2). The settings on record: at 0.1 µM.
PAS domain-containing serine/threonine-protein kinase (Homo sapiens), sequence (Q96RG2 whole entry, the tested form may be a part): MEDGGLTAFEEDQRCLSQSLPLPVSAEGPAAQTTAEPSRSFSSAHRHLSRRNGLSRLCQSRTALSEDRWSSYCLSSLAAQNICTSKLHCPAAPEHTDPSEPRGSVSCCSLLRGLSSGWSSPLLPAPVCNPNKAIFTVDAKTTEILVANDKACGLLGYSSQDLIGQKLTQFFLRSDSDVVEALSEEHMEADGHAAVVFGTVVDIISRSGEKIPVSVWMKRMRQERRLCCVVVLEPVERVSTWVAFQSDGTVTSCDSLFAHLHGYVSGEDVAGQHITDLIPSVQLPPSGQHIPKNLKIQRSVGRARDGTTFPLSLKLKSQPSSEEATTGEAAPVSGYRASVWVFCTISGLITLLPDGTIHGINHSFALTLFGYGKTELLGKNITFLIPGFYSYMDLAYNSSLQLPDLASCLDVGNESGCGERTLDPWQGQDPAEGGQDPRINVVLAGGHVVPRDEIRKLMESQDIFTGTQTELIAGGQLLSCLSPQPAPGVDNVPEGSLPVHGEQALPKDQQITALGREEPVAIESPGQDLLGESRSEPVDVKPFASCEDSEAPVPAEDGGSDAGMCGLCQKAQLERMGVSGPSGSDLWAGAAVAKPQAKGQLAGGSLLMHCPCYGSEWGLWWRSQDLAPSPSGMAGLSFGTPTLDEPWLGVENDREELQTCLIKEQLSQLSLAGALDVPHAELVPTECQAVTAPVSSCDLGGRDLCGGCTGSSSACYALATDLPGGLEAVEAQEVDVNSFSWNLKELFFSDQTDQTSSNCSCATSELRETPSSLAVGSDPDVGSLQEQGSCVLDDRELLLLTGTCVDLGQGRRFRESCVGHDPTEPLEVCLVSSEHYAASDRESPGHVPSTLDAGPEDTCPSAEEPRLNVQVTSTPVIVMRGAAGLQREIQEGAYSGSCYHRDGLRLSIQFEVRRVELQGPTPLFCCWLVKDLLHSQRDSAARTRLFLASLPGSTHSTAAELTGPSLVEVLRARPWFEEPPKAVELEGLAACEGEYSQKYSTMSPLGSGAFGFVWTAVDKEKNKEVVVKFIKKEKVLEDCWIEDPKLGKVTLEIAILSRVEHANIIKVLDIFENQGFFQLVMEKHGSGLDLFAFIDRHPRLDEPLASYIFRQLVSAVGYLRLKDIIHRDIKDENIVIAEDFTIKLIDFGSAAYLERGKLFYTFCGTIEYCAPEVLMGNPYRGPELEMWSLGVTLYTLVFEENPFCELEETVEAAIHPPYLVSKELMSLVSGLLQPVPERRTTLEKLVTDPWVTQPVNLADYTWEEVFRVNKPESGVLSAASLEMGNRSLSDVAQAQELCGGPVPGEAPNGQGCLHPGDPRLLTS
Experiment [13] shares this target. The following applies: at 1 µM.
For experiment [14], the target named is Phosphorylase b kinase gamma catalytic chain, skeletal muscle/heart isoform (Homo sapiens) (UniProt Q16816). The following applies: at 0.1 µM.
Phosphorylase b kinase gamma catalytic chain, skeletal muscle/heart isoform (Homo sapiens), sequence (Q16816 whole entry, looked up, canonical isoform): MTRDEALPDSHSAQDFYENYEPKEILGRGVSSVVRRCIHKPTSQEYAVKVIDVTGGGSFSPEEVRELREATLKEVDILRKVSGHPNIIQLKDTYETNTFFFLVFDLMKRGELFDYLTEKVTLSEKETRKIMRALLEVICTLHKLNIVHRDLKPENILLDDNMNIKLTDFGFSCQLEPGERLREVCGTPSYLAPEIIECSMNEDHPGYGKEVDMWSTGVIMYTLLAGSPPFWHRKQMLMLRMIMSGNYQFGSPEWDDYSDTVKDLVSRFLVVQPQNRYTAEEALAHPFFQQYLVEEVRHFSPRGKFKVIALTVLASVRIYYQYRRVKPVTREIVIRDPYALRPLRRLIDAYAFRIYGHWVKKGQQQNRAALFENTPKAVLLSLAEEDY
Experiment [15] shares this target. The settings on record: at 1 µM.
For experiment [16], the target named is T2, Phosphorylase b kinase gamma catalytic chain, liver/testis isoform (Homo sapiens) (UniProt P15735).
T2 sequence (whole entry): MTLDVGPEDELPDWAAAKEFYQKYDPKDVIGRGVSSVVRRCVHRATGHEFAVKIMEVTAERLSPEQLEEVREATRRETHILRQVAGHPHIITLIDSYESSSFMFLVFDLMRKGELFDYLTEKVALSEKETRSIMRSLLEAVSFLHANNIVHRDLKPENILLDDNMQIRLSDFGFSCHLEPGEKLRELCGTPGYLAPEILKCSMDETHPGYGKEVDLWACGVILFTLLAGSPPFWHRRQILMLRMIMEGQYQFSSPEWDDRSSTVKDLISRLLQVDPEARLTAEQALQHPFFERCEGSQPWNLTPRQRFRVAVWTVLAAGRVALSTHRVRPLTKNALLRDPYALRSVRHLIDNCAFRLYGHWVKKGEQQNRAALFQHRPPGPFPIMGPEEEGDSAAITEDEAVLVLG
The following applies: at 0.1 µM.

Experiment [17] concerns the target T2, Phosphorylase b kinase gamma catalytic chain, liver/testis isoform (Homo sapiens). The settings on record: at 1 µM.
Experiment [18] addresses Serine/threonine-protein kinase pim-1 (Homo sapiens) (UniProt P11309). The settings on record: at 0.1 µM.
Experiment [19] has the same target. The settings on record: at 1 µM.
The target of experiment [20] is Serine/threonine-protein kinase pim-2 (Homo sapiens) (UniProt Q9P1W9). The settings on record: at 0.1 µM.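 Note: reported value is the mean percent inhibition of PIM2, measured in the GSK PKIS kinase inhibitor set screen.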
Serine/threonine-protein kinase pim-2 (Homo sapiens), sequence (Q9P1W9 whole entry, looked up): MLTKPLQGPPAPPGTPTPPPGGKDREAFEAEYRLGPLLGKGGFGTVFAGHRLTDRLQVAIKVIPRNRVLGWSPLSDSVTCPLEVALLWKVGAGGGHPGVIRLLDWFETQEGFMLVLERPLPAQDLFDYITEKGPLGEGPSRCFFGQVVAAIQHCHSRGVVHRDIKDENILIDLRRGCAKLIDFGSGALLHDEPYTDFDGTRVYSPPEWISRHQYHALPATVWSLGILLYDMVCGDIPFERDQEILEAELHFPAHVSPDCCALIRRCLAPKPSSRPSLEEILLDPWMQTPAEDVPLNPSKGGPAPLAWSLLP

SMILES strings stand for the structures.

A word on the inhibition: it is the change of the read-out against control, counted positive when it falls.

Serine/threonine-protein kinase MARK2 (Homo sapiens), sequence (Q7KZI7 whole entry): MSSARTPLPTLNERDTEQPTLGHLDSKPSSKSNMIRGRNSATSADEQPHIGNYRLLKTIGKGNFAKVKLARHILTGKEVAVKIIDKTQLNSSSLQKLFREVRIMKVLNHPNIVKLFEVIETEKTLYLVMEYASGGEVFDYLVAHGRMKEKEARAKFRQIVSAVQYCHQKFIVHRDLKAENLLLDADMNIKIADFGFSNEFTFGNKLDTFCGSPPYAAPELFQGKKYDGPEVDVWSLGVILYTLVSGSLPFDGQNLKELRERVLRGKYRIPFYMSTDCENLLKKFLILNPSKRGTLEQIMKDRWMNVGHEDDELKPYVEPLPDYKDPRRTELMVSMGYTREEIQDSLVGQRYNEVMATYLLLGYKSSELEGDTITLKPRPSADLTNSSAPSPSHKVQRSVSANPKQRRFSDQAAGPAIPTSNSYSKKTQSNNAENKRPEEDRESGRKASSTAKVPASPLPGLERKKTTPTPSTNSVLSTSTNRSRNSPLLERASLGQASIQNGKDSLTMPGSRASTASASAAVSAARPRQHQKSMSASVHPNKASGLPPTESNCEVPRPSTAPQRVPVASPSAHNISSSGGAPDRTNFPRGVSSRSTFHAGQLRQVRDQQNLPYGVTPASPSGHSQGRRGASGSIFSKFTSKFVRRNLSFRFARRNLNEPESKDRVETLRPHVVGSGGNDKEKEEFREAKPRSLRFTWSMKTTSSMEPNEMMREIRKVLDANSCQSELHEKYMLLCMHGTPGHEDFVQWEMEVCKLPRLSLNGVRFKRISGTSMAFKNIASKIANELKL
MAP/microtubule affinity-regulating kinase 3 (Homo sapiens), sequence (P27448 whole entry, looked up): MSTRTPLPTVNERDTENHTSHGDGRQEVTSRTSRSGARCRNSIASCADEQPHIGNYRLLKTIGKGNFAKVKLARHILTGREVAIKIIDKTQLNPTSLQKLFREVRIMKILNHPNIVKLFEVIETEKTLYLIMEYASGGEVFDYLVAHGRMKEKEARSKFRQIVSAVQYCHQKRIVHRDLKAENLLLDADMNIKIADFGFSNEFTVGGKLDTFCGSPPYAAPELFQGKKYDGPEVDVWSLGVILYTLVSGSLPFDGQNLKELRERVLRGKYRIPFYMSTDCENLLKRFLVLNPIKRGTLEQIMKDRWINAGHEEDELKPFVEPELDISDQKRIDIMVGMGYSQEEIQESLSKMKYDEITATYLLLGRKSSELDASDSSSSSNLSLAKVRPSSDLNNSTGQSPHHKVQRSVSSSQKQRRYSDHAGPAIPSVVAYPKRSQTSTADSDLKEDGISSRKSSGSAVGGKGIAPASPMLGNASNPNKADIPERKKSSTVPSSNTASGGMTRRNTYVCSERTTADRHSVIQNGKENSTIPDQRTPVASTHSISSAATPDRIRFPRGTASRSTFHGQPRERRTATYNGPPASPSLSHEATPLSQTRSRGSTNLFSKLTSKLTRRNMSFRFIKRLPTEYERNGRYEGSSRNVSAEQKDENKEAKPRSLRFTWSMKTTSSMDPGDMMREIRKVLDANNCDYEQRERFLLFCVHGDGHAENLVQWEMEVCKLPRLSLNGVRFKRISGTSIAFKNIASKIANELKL
Serine/threonine-protein kinase pim-1 (Homo sapiens), sequence (P11309 whole entry, looked up): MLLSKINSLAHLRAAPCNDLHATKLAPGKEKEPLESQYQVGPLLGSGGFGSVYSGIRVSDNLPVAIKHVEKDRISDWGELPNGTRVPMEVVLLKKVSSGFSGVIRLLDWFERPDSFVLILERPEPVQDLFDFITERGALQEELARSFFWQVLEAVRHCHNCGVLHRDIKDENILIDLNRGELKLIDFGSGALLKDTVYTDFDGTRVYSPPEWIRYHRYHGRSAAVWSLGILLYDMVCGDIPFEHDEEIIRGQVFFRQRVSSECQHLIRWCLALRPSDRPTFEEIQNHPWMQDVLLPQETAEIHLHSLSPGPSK

In the case of `CS(=O)(=O)CCNCc1ccc(-c2ccc3ncnc(Nc4ccc(OCc5cccc(F)c5)c(C(F)(F)F)c4)c3c2)o1`, the inhibition in [1] was -2.72%; in [2] it was 1.59%; in [3], -0.39%; in experiment [4] it was 4.21%; in [5], 3.14%; in [6] it was 3.81%. In addition, the inhibition in [7] was 9.5%; in [8], 3.07%; in experiment [9], 10.4%; in experiment [10], 2.7%; in [11] it was -0.27%; in [12], -0.62%. Besides, the inhibition in experiment [13] was found to be 0.4%; in experiment [14], 5.41%; in [15] it was 4.1%; in experiment [16] it was 4.72%; in experiment [17] it was 4.64%; in [18], 1.03%. Further, the figures for the inhibition in experiment [19] and in experiment [20] were 1.08% and 0.19%, respectively.
`Nc1nc(-c2ccccn2)c(-c2ccc3ncccc3n2)s1`: the inhibition in experiment [1] was determined as 8.13%; in experiment [2] it was 0.3%; in [3] it was 2.26%; in experiment [4] it was 3.67%; in [5], 7.64%; in [6], 2.16%. The inhibition was 5.61% in experiment [7]; 1% in experiment [8]; 5.53% in [9]; -3.64% in [10]; 1.77% in [11]; -0.2% in experiment [12]. The inhibition was -0.49% in experiment [13]; 0.58% in experiment [14]; 4.27% in experiment [15]; 4.79% in experiment [16]; 5.31% in experiment [17]; 0.81% in experiment [18]. The inhibition was 2.21% in experiment [19] and -0.67% in experiment [20].
`Nc1nc(-c2ccc3c(c2)C(=Cc2cc(Br)c(O)c(Br)c2)C(=O)N3)cs1`: the inhibition is -2.49% in [1]; 0.78% in [2]; 1.73% in experiment [3]; 0.07% in experiment [4]; 5.36% in [5]; -1.04% in experiment [6]. The inhibition in [7] is 7.91%; in [8], 0.49%; in [9], 10.6%; in [10], 0%; in experiment [11], 0.67%; in experiment [12], -0.9%. Also, the inhibition in [13] is -1.85%; in experiment [14], 3.78%; in experiment [15] it was 5.21%; in [16], -3.21%; in experiment [17] it was -2.57%; in experiment [18], 3.74%. Further, the inhibition was found to be 25.6% in experiment [19] and 10.8% in experiment [20].
Consider `Cc1nn(C)c2cc(N(C)c3ccnc(Nc4cccc(S(N)(=O)=O)c4)n3)ccc12`, for which the inhibition is -2.37% in experiment [1]; 1.36% in [2]; 0.82% in experiment [3]; 4.84% in experiment [4]; 5% in experiment [5]; 1.93% in experiment [6]. Also, the inhibition in [7] is 6.83%; in [8], 2.38%; in [9], 7.27%; in [10] it was -0.09%; in experiment [11] it was 1.25%; in experiment [12] it was -0.56%. The inhibition was -0.33% in experiment [13]; 3.53% in experiment [14]; 8.04% in experiment [15]; 2.44% in experiment [16]; 2.5% in experiment [17]; 1.18% in experiment [18]. In addition, the inhibition in experiment [19] came out at 0.82%; in [20], 0.22%.
As for `O=C(Nc1n[nH]c2nc(-c3ccco3)c(Br)cc12)C1CC1`, the inhibition in experiment [1] was -5.02%; in experiment [2] it was 1.46%; in experiment [3] it was 2.43%; in experiment [4] it was 2.96%; in experiment [5], 7.3%; in experiment [6], 3.3%. In addition, the inhibition was 13.9% in experiment [7]; 1.26% in experiment [8]; 1.34% in experiment [9]; -0.08% in experiment [10]; 2.09% in experiment [11]; 0.09% in [12]. Moreover, the inhibition was -1.87% in experiment [13]; 1.65% in experiment [14]; 2.36% in [15]; 4.24% in experiment [16]; 1.34% in experiment [17]; -0.5% in experiment [18]. Further, the inhibition in [19] is 0.54%; in experiment [20], -0.2%.
For the molecule `COc1cc(C)c(NC(=O)CN(C)C)cc1Nc1nc(Nc2cccc(F)c2C(N)=O)c2cc[nH]c2n1`, the inhibition in experiment [1] was 0.73%; in experiment [2], -0.67%; in experiment [3], 0.75%; in experiment [4], 2.85%; in experiment [5], 18.1%; in [6], 1.46%. The inhibition in experiment [7] is 0.39%; in [8], 0.92%; in experiment [9], 1.25%; in [10], -2%; in experiment [11] it was -0.1%; in experiment [12], -0.35%. The inhibition is -3.17% in experiment [13]; 8.46% in experiment [14]; 43.5% in [15]; 4.74% in [16]; 8.82% in experiment [17]; 8.2% in experiment [18]. Also, the figures for the inhibition in experiment [19] and in experiment [20] were 43.2% and 0.16%, respectively.

These data come from ChEMBL document CHEMBL1961873, “Compounds: GSK PKIS; Assays: Nanosyn kinase panel” (2012).
